# Laboratory results taken from ChEMBL document CHEMBL4513216, “Probing the Open Global Health Chemical Diversity Library for Multistage-Active Starting Points for Next-Generation Antimalarials” (ACS Infect Dis, 2020).
# The campaign covered roughly 69,000 compounds. About 8,600 (12%) showed an effect of 50% or more. For the sample, strong results were picked, then their nearest neighbours and some compounds at random.
# Tested on: Plasmodium berghei
# Test: Screen against P. berghei liver stage (PbLuc), transformed with Luciferase, at 10uM
# Type: functional, HepG2
# Settings: tested at 10 uM
row,Compound,INHIBITION
1,Cc1nnsc1C(=O)N1CCN(C(=O)C2CCC2)[C@@H]2CS(=O)(=O)C[C@@H]21,47.2%
2,NC(=O)NC(=O)CCN1CCCC1c1cccc2c1OCCO2 (stereo unspecified),27.7%
3,CCc1noc(CN(C)Cc2ccc(N3CCCCC3)cc2)n1,61.8%
4,CN1CCCN(c2nc(C3CC3)ns2)CC1,-31.5%
5,CC(=O)c1ccc(C(=O)NCc2cccnc2N2CCCC(O)C2)s1 (stereo unspecified),69.7%
6,Cn1ncc(N2CCC(CNC3CC(c4ccccc4)C3)CC2)cc1=O (stereo unspecified),63.7%
7,O[C@H]1Cc2ccccc2[C@H]1n1ccnc1-c1cc2n(n1)CCNC2,67.6%
8,Cc1ccc(N2CC[C@@H]3[C@@H]2CCN3Cc2ccsc2)nn1,51.2%
9,CCc1ncc2c(n1)CN(Cc1cc(C)on1)CC2,35.4%
10,COc1cc(N2CCCC(c3nccn3CCN(C)C)C2)nc(N)n1 (stereo unspecified),-40.3%
11,Cc1cccc(OCCC(=O)NCC2CN(C)CCO2)c1C (stereo unspecified),-36.85%
12,CC1(C)CC(=O)c2cnc3nc(N4CCOCC4)nc(O)c3c2C1,-42.5%
13,CC(C)(C)c1cc(=O)[nH]c(-c2ccccc2CN2CCCCCC2)n1,-7.65%
14,CC(O)CCn1ccc2[nH]c(=O)c(C#N)cc2c1=O (stereo unspecified),-1.09%
15,CCN1CCN(C2CCN(Cc3nc(C)c(C)o3)CC2)C1=O,44.1%
16,CC(C)c1noc(CN(Cc2cccnc2)C2CN3CCC2CC3)n1 (stereo unspecified),77.5%
17,CCc1nc(CN2CCCN(c3nccs3)CC2)no1,22.5%
18,Cn1cnnc1CN1CCC2(CCC(=O)N(Cc3ccccn3)C2)CC1,-42.2%
19,O=C(O)C(c1ccc(Cl)c(F)c1)N1CCN(Cc2ccccn2)CC1 (stereo unspecified),52.1%
20,COc1cccc(OCC(=O)NCc2ccc3[nH]c(=O)[nH]c3c2)c1,12.6%
21,CC(C)(C)NC(=O)CNc1ccc(Br)cn1,25.4%

row,Compound,INHIBITION
1,CNC(=O)[C@H]1C[C@@H]2CCN(Cc3nccs3)C[C@H]2O1,26.4%
2,CN1CCC(N(C)CCC(=O)N2CCC(Cc3ccc(F)cc3)CC2)C1 (stereo unspecified),66.4%
3,CCc1cccc(N2CCC(NC(=O)c3ccoc3C)CC2)c1,70.8%
4,Cc1nc(CN(C)C2CCN(Cc3cnc(C)s3)C2)no1 (stereo unspecified),-29.8%
5,Cc1cc(CN2C[C@@H]3CN(C(=O)c4ccco4)CCO[C@@H]3C2)no1,12%
6,CS(=O)(=O)c1ccc2c(c1)N(C(=O)c1cccc(F)c1)CCC2,9.63%
7,CC(c1ccon1)N(C)Cc1cc(O)c2cc(F)ccc2n1 (stereo unspecified),36%
8,COc1ccc(CSc2nnc(N)n2C2CC2)cc1Cl,46.3%
9,O=C(c1cccc(-c2ccc(F)cc2)c1)N1CCC2(CC1)[C@H](O)C[C@@H]2O,-8.47%
10,O=C(c1ccnn1COc1ccc(Cl)cc1)N1CCOCC1,50.8%
11,CSc1[nH]nc(NC(=O)c2ccncc2)c1C#N,48.8%
12,O=C(Nc1ccccc1Cn1cccn1)N1CCC(N2CCCC2)C1 (stereo unspecified),5.42%
13,COCc1noc(-c2ccc(N3CCCC3c3nccs3)nc2)n1 (stereo unspecified),43%
14,O=C(NCCCN1CCCCC1)c1n[nH]c(=O)c2ccccc12,14.4%
15,Fc1ccccc1CC1CCN(Cc2ccccn2)CC1,45.2%
16,CC(NC(=O)NCc1ccccc1Cl)c1ccccn1 (stereo unspecified),-49.5%
17,Clc1snnc1CN1CCCCC1Cn1cncn1 (stereo unspecified),10.8%
18,O=C(c1cnc(Nc2ccccc2)nc1)N1CCS(=O)(=O)CC1,27.4%
19,CC(C)c1nc(S(=O)(=O)N(C)c2cc(F)ccc2F)c[nH]1,23.3%
20,CCN1C(=O)CCCC12CCCN(C(=O)c1sccc1C)C2 (stereo unspecified),-17.1%
21,O=C(CCc1nc(C2CC2)no1)c1ccc2c(c1)OCCO2,-5.22%

row,Compound,INHIBITION
1,CNc1cncc(C2CCCN2c2cc(C)ncn2)n1 (stereo unspecified),52%
2,Cc1ccc(C(=O)N2CCCN(Cc3cscn3)CC2)o1,7.67%
3,CN(Cc1cc2n(n1)CCCN(C(=O)N1CCCC1)C2)Cc1nccs1,38.5%
4,O=C(C1CN(CC2CCOCC2)CC12CCOCC2)N1CCOCC1 (stereo unspecified),23.3%
5,O=C(c1ccc2c(c1)[nH]c(=O)n2C1CCCC1)N1CCSCC1,-6.72%
6,CCc1nnc(Nc2cccc(C3CCN(S(=O)(=O)N(C)C)CC3)n2)s1,53.2%
7,CC(=O)N1[C@@H](C(=O)NCC2CC2)C[C@@H]2CN(Cc3ccco3)C[C@@H]21,11.6%
8,Cc1noc(C)c1CNCc1c(C(C)C)nn(C)c1N1CCOCC1,34.5%
9,CC(C)CN(C)c1ccc(C(=O)N2CCCC2c2cnn(C)c2)cn1 (stereo unspecified),52.1%
10,NC(=O)c1c(-c2ccc(Cl)cc2Cl)csc1NC(=O)CCC(=O)O,44.9%
11,NCCCC(=O)NCC1(O)CCCN(c2ccnc3cccnc23)C1 (stereo unspecified),4.35%
12,CCC(C#N)NC(=O)c1sccc1OC (stereo unspecified),26.4%
13,Cc1cnccc1CN1Cc2ccccc2OC2(CCC(CO)CC2)C1 (stereo unspecified),41.2%
14,CO[C@H]1CN(C(=O)c2cccnc2)[C@@H]2CCCO[C@H]12,-14.7%
15,CSCc1noc(CNC(=O)C2CCN(C(C)C)CC2)n1,8.51%
16,CN(C)c1cnn(Cc2nc3ccccc3n2C)c(=O)c1,29.4%
17,Cc1noc(C)c1CN1C[C@@H]2COC[C@@H](C(=O)N3CCCO3)[C@@H]2C1,57.9%
18,Cc1ccc(CNC(=O)CN2CCCC(Cn3cncn3)C2)cc1 (stereo unspecified),31.8%
19,CC(C)C(=O)NC1CCCc2nc(N3CCOCC3)ncc21 (stereo unspecified),18.3%
